In the library only some 9.4% were active in any assay of this set; here they are far more common.
ELG1 DNA repair: ELG1-dependent DNA repair inhibition | AID 504467 | Potency, µM (series often up to 46.1 µM), usual class: inhibitors | 330,000 compounds, 2.3% hits | HEK293T ELG1-luciferase reporter, luminescence, 16 h; DNA damage induced by 5-fluorouridine; further: nearly all actives have a fitted effect of over 55% in size
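Reporter activity after DNA damage by 5-fluorouridine is monitored. Compound-treated cells incubate 16 hr at 37 °C, then ONE-Glo is added for 30 min before luminescence reading.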
NPC1 prom act: activators of NPC1 promoter. Huh7 NPC1 promoter luciferase reporter, 24 h. Potency, µM (doses to about 9.22 µM), most hits filed as activators. 320,000 compounds, 2.4% hits; further: nearly all actives have a fitted effect of over 60% in size
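Quantitative HTS used a cell-based reporter: Huh7 cells stably bearing the NPC1 promoter upstream of luciferase were treated with compounds for 24 h, and promoter activation was read as luminescence.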
ELG1 genotoxic: induces genotoxicity in HEK293T cells with luciferase-tagged ELG1; HEK293T ELG1-luciferase reporter, luminescence, 16 h; Potency, µM (titrated, usually from 46 µM), hits mostly activators; 330,000 compounds, 1.3% hits; AID 504466; further: nearly all actives have a fitted effect of over 60% in size
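16 hr compound incubation (37 °C, 5% CO2) of HEK293T cells carrying luciferase-tagged ELG1; luciferase then measured by ONE-Glo luminescence after 30 min at RT.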
SMN2 splice enh: increases expression of the SMN2 splice variant; HEK293 SMN2-luciferase splicing reporter, luminescence, 30-36 h; Potency, µM (doses to about 46.1 µM), hits mostly activators; 210,000 compounds, 2.8% hits; AID 1458; further: nearly all actives have a fitted effect of over 55% in size
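HEK293 cells carry an SMN2 […]–luciferase reporter in which exon 7 inclusion puts luciferase in frame. Cells were plated 10-12 h before compound addition, then incubated 30-36 h at 37C. ONE-Glo luminescence was read; sodium butyrate at 4.5 mM final served as control.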
FLuc counter: counter-screen for miR-21 project: firefly luciferase inhibitors or activators; P08659; purified FLuc, Km substrates, luminescence inhibition; Potency, µM (top dose mostly 57.5 µM), hits mostly inhibitors; 360,000 compounds, 6.9% hits; AID 588342; further: nearly all actives have a fitted effect of over 55% in size
Target sequence (P08659 whole entry, looked up): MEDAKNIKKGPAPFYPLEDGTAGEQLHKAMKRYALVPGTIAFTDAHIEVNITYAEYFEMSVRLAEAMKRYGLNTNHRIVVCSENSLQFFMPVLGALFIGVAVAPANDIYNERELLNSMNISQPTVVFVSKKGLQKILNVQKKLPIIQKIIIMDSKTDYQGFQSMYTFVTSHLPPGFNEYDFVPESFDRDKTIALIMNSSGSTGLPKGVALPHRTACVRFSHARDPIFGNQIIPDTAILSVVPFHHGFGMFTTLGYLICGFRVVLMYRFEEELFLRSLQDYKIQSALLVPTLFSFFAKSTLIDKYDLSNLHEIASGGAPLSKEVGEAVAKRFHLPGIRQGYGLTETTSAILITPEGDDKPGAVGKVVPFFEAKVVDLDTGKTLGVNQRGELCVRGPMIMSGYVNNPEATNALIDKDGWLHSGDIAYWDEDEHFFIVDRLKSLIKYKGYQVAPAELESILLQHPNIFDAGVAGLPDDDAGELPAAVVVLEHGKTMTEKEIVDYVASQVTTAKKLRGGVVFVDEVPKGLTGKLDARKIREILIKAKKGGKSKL
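Purified P. pyralis luciferase (10nM final) with 10uM D-luciferin and 10uM ATP (Km levels) in 50mM Tris acetate pH 7.5, 10mM Mg acetate, 0.01% Tween-20, 0.05% BSA; qHTS 6-point titration, ~60 µM downward; luminescence read.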
Rab9 promoter act: Rab9 promoter activation; 320,000 compounds, 2.8% hits; Potency, µM (highest dose often 9.22 µM), actives largely listed as activators; Huh7 Rab9 promoter-luciferase reporter, luminescence, 24 h; AID 485297; further: nearly all actives have a fitted effect of over 60% in size
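Quantitative HTS format; Huh7 Rab9-luciferase reporter cells (1500/well) receive compound 2 h post-plating, incubate 24 h at 37 °C, then get luciferase reagent for 10 min before luminescence reading.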
Numbers stand for hits; n = inactive; u = inconclusive; x = no result shown; [ ] = dose if it differs, or a comment. The call rests on the fitted dose curve; in most records, active means well fitted curve in the direction sought with a large enough effect; inconclusive means small, poorly fitted or top-dose-only effect, or another doubt; inactive means no such curve, though single readings can be large; an effect the other way counts as inactive or inconclusive.

SMILES	ELG1 DNA repair	NPC1 prom act	ELG1 genotoxic	SMN2 splice enh	FLuc counter	Rab9 promoter act
O=C(NC1CC1)c1cc(-c2cccs2)on1	x	x	x	x	11µM	x
O=C1C=C(Nc2ccc(Cl)cc2)CC(c2ccc(Cl)cc2)C1 (centres undefined)	u	n	n	n	10.7µM	n
Cc1ccc(C)n1-c1nnc(N2CCCC(C(=O)NCc3ccc(F)cc3)C2)s1 (centres undefined)	x	x	x	n	n	x
COc1ccc(C(=O)Nc2cccc(-c3ccc(N4CCOCC4)nn3)c2)cc1OC	u	u	n	x	0.76µM	2.8µM
CCOc1cc(/C=C2\C(=O)ON=C2c2ccccc2)cc(Br)c1O	u	n	u	x	9.5µM	n
CCOc1ccc(OCc2ccc(C(=O)NN=Cc3ccc[nH]3)cc2)cc1	u	x	n	x	x	x
COc1cccc(/C=N/NC(=O)NC2CCCCC2)c1O	u	u	u	x	16.9µM	u
O=C(Cc1ccccc1)Nc1sc2c(c1C(=O)Nc1ccc(Br)cc1)CCCC2	x	x	x	n	n	x
N#Cc1ccc(-c2nc3ccccc3nc2-c2ccccc2)cc1C#N	16.4µM	n	n	n	n	n
Cc1ccc(CNC(=O)Cn2cc(S(=O)(=O)Cc3cccc(Cl)c3)c3ccccc32)cc1	x	x	x	x	n	x
Cc1ccn2cc(C(=O)Nc3cccc(C(=O)NC4CC4)c3)nc2c1	u	u	n	x	1.3µM	u
O=C(NCCc1ccc(Cl)cc1)c1cc(-c2ccc(Cl)cc2)n[nH]1	x	x	x	x	n	x
CN(C)c1ccc(/C=C(\C#N)c2nc3ccccc3c(=O)[nH]2)cc1	x	x	x	n	0.3µM	x
O=C(CSc1nnc(SCc2ccccc2)s1)N/N=C/C=C\c1ccco1	u	n	n	n	u	n
CCOc1cc(/C=C2/N=C(c3ccc4c(c3)OCO4)OC2=O)ccc1OC(C)=O	n	n	n	x	n	n
Cc1nc2ccccc2nc1N1CCCC1	u	n	n	n[9.22 µM]	u	n
Cc1ccc(N/C=C/c2onc(C)c2[N+](=O)[O-])cc1	u	2.51µM	1.3µM	x	0.601µM	0.631µM
Cc1cccc(Nc2nc(N)c([N+](=O)[O-])c(N3CCCC(C)C3)n2)c1 (centres undefined)	25.9µM	n	n	n	n	n
CC1CN(c2ccc(Cl)cc2)c2nc3c(c(=O)n(CC(=O)O)c(=O)n3C)n2C1 (centres undefined)	x	x	x	n	n	x
O=c1c2cccc3c(N4CCOCC4)ccc(c32)c2nc3ccccc3n12	u	n	u	n	5.4µM	n
C(=N\Nc1nc2ccccc2s1)/c1ccccn1	u	n	u	x	0.0757µM	n
CCOc1cc(CN2CCN(S(=O)(=O)c3ccc(C)cc3)CC2)ccc1OC	x	x	x	n	n	x
CCCCOc1ncnc2c1[nH]c1ccc(C)cc12	u	u	u	x	1.07µM	u
CCOC(=O)c1c(C)[nH]c(CCC(=O)Nc2ccccc2C(=O)OC)c1C	x	x	x	x	n	x
Cc1ccc2nc(-c3ccc(NC(=O)C(C)N4C(=O)c5ccccc5C4=O)cc3)sc2c1 (centres undefined)	u	u	u	11.2µM	8.49µM	n
SMILES	ELG1 DNA repair	NPC1 prom act	ELG1 genotoxic	SMN2 splice enh	FLuc counter	Rab9 promoter act
N/C(=N\OC(=O)COc1ccc(Br)cc1Cl)c1ccccn1	u	2.82µM	2.59µM	7.08µM	1.51µM	2.82µM
Cc1c(NC(=O)c2ccc3c(c2)C(=O)N(CC2CCCO2)C3=O)cccc1C(=O)O (centres undefined)	u	n	n	n	15µM	n
COc1ccc(OC)c(NC(=O)/C=C/c2ccc(S(=O)(=O)N3CCOCC3)cc2)c1	n	n	n	x	n	n
COc1cc(NC(=O)CCNS(=O)(=O)c2ccc3c(c2)CCN3C(=O)C2CC2)cc(OC)c1	x	x	x	x	n	x
Cc1cc(-c2ccccc2)nc(N/N=C/c2ccco2)n1	n	u	n	n	12µM	u
COc1ccc(NC(=O)/C(C#N)=C\c2ccc(-c3cccc(C(=O)O)c3C)o2)cc1	n	n	n	x	8.5µM	n
COc1ccc(-c2cn3c4c(sc3n2)CCCC4)cc1	u	1µM	u	1.3µM	0.21µM	0.5µM
Cc1ccc(N(CC(=O)N2CCN(c3cccc(C)c3C)CC2)S(=O)(=O)c2c(C)nn(C)c2C)cc1	x	x	x	n	n	x
Clc1ccc2nc(COc3ccccc3)[nH]c2c1	u	n	u	x	12µM	u
O=C(N/N=C/C1CC2C=CC1C2)c1ccccc1O (centres undefined)	n	n	n	x	21µM	n
COC(=O)C1=C(C)N(Cc2ccccc2)C(=S)N[C@H]1CCc1ccccc1	x	n	x	x	n	n
CCCCn1cc2c(c1-c1ccc(Cl)cc1)c(=O)n(C)c(=O)n2C	x	x	x	n	n	x
COc1cccc(/C=N/NC(=O)c2ccoc2C)c1O	u	n	20.6µM	x	8.49µM	n
C/C(=N\NC(=O)c1c[nH]c2ccccc12)c1ccc(C)s1	u	3.2µM	u	x	u	u
CCOC(=O)c1cc(-c2ccccc2)n(CCC(=O)NCCc2ccccc2)c1C	x	x	x	x	n	x
O=c1c2ccccc2cnn1-c1ccc2ccccc2c1	u	1.41µM	u	5.01µM	1.2µM	1.78µM
CCCN(C(=O)Cn1ncc2c1-c1ccccc1OC2)c1cccc(C)c1	x	x	x	n	n	x
O=C(Nc1cccnc1)c1ccc2nc(-c3ccccc3)c(-c3ccccc3)nc2c1	23µM	n	n	n	n	n
O=C(O)CCC(=O)Nc1ccc(-c2nc3ccc(C(=O)c4ccccc4)cc3[nH]2)cc1	u	n	n	x	11µM	n
O=C(OCC1COc2ccccc2O1)c1ccccc1F (centres undefined)	u	n	n	n	6µM	n
O=C(NCCc1ccccc1F)c1ccc2c(c1)OCCO2	u	0.0251µM	u	x	0.0478µM	0.0006µM
COc1cccc(CNC(=O)c2ccc(NC(=O)N3CCCCc4ccccc43)cc2)c1	x	x	x	x	n	x
CC1=C(C(N)=O)C(c2ccc(F)cc2)n2nc(-c3ccc(N(C)C)cc3)nc2N1 (centres undefined)	x	x	x	n	u	x
O=C(C1CCC(CNc2c(N3CCCCC3)c(=O)c2=O)CC1)N1CCc2ccccc2C1 (centres undefined)	u	n	n	n	n	n
COc1ccc(C)cc1NC(=O)c1cc2c(=O)n(Cc3cccnc3)ccc2nc1C	x	x	x	x	n	x
CCC(C)NC(=O)C1CCC(CNS(=O)(=O)c2ccc(Cl)cc2)CC1 (centres undefined)	x	x	x	x	n	x
COC(=O)c1ccc(COc2ccc3c(C)c(C)c(=O)oc3c2C)o1	u	u	n	n	4.8µM	u
Cc1ccc(C)c(-c2nnc(NC(=O)Cc3ccccc3)o2)c1	n	n	n	x	n	n

Compound activity: PubChem BioAssay, National Center for Advancing Translational Sciences (NCATS)
